CHX counter = counter-screen for Shiga toxin inhibitors: cycloheximide protein synthesis inhibition | 12% of 300,000 active | AID 2314 | max response, % | cell reporter, cycloheximide protein synthesis inhibition counterscreen; in the data active means max response mostly above about 13%, no sharp cut-off; inactive means mostly below about 14%; further: read at 38.3 µM for the half of the compounds with a filed dose; 0% is about no effect
AmpC inh detg = AmpC beta-lactamase inhibition with detergent present | AID 485294 | AmpC hydrolysis of nitrocefin, absorbance 480 nm, 0.01% Triton | 0.041% of 370,000 active | Potency, µM (doses to about 114 µM), without a hit: top-dose activity change, negative = inhibition, most hits filed as inhibitors;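 further: potency means the concentration at half of the fitted maximal effect; 0% = no-compound wells and -100% = no-enzyme wells; nearly all actives have a fitted effect of over 25% in size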
Target sequence (P00811 whole entry, looked up): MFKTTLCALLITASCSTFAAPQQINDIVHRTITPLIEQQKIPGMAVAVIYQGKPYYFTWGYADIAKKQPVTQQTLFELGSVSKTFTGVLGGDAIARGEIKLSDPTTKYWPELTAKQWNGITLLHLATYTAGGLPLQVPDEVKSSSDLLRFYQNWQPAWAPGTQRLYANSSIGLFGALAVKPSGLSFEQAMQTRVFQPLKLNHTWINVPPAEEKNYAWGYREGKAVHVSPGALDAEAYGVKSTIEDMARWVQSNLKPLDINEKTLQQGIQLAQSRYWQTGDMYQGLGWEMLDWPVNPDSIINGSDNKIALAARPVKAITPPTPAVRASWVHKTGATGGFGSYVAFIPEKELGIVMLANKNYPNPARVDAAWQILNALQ
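AmpC (5.3 nM in the dispensed reagent) in 20 mM phosphate pH 7.0 with 0.01% (detergent screen) or 0.0001% Triton X-100 was preincubated with compounds for 15 min at room temperature. Nitrocefin was then added from an 800 uM solution, and hydrolysis was followed at 480 nm.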
NS1 inh = inhibitors of influenza NS1 protein function. Potency, µM (top dose mostly 46.1 µM), for inactives: top-dose activity, positive = more growth. 0.4% of 270,000 active. AID 2326; calls by dose curve; further: potency means the concentration at half of the fitted maximal effect; actives are rising curves; nearly all actives have a fitted effect of over 50% in size
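In this qHTS, NS1 from influenza A is expressed in budding yeast, where it slows growth. Cells are switched from glucose to 2% galactose medium (pH 6.0, -URA), treated with compound, and growth recovery is read at OD600.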
AmpC no deterg = AmpC beta-lactamase inhibition without detergent; P00811; AmpC nitrocefin hydrolysis, absorbance 480 nm, 0.0001% Triton; Potency, µM (titrated, usually from 57.1 µM), for inactives: at the top dose activity change, negative = inhibition, usual class: inhibitors; 0.52% of 330,000 active; AID 485341;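 further: potency means the concentration at half of the fitted maximal effect; plate controls were no compound for no effect and no enzyme for full effect; nearly all actives have a fitted effect of over 20% in size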
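20 mM phosphate pH 7.0 + 0.01% (detergent screen) or 0.0001% Triton X-100; 5.3 nM AmpC reagent; cpd preinc 15 min RT; nitrocefin (800 uM stock) to start; A480 q20 s × 4 min; Activity was normalised to no-enzyme and no-compound control wells.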
Shiga inhibitor = blocks Shiga toxin action in Vero cells | Vero cells, Shiga toxin protein synthesis inhibition reporter | inhibition, % at 38.7 µM | 9.2% of 290,000 active | AID 2315; in the data active means inhibition mostly above about 28%, no sharp cut-off; inactive means mostly below about 43%; further: 0% is about no effect
Active calls of the source: *; [ ] = dose if it differs, or a comment. Many of the other results were omitted from the sample, so hits are more common in it than they were. Unless noted, the call rests on the fitted dose curve; in most records, active means well fitted curve in the direction sought with a large enough effect; inconclusive means small, poorly fitted or top-dose-only effect, or another doubt; inactive means no such curve, though single readings can be large; an effect the other way counts as inactive or inconclusive.

For Cc1cc2nc(-c3ccc(SCC(=O)Nc4ccc(S(=O)(=O)NC5CC5)cc4)nc3)[nH]c2cc1C the results were CHX counter 46.2*, AmpC inh detg -11.3%, NS1 inh 3.5%, AmpC no deterg -26.5% and Shiga inhibitor 69.5*.
`COc1ccc(/C=N/NC(=O)c2cc(-c3ccccc3)nc3ccccc23)c(OC)c1` gave CHX counter 17.6*, AmpC inh detg -2.8%, NS1 inh inconclusive, AmpC no deterg 97.9% and Shiga inhibitor 40.4.
For C/C(N)=C(/C#N)C(=O)COC(=O)c1ccccc1Cc1ccccc1 the results were CHX counter 18.4*, AmpC inh detg -13.1%, AmpC no deterg -18.3%[11.4 µM] and Shiga inhibitor 21.8.
CC1=NN(c2ccccc2)C(=O)/C1=C\c1cc(C)n(-c2ccccc2)c1C was read as CHX counter -3.8, AmpC inh detg 1.2%, NS1 inh -4.6%, AmpC no deterg -12.9% and Shiga inhibitor -7.3.
Cc1ccc(S(=O)(=O)NC(C)(C)CN2CCC(Cc3ccccc3)CC2)cc1 was read as CHX counter 6.1, AmpC inh detg 2.5%, NS1 inh -3.2%, AmpC no deterg 9.2% and Shiga inhibitor 7.4.
`Cc1cc(C)nc(NC(=O)/C=C/c2ccccc2Cl)c1` gave CHX counter 30.3*, AmpC inh detg inconclusive, NS1 inh -15.7%, AmpC no deterg -23.4% and Shiga inhibitor 31.5*.
For Cc1cc2[nH]c(=O)c(=O)[nH]c2cc1S(=O)(=O)Nc1cccc(C)c1C the results were CHX counter -0.3, AmpC inh detg 0.2%, NS1 inh 9.2%, AmpC no deterg -21.4% and Shiga inhibitor -3.3.
`N#Cc1cc(C#N)c(N2CCN(c3cccc(Cl)n3)CC2)nc1N` gave CHX counter 67.1*, AmpC inh detg 4.0%, NS1 inh 6.1%, AmpC no deterg -45.4% and Shiga inhibitor 88.7*.
`O=C(Nc1ccncc1)C1CCN(S(=O)(=O)c2cccc(C(F)(F)F)c2)CC1` gave AmpC inh detg -5.8% and AmpC no deterg 43.3%.
Screening CC(=O)N1CCCc2cc(S(=O)(=O)N3CCC(C)CC3)ccc21 returned CHX counter -3.6, AmpC inh detg -10.6%, NS1 inh 10.9%, AmpC no deterg -5.5% and Shiga inhibitor -3.4.
`CCN(CC)S(=O)(=O)c1ccc(N2CCCCC2)c(NC(=O)c2ccncc2)c1` gave CHX counter 11.7, AmpC inh detg -18.0%, AmpC no deterg 74.0% and Shiga inhibitor 35.1*.
Screening O=C(COC(=O)c1cccc([N+](=O)[O-])c1)NCc1cccs1 returned CHX counter 6.3, AmpC inh detg 3.9%, NS1 inh -3.2%, AmpC no deterg -31.1% and Shiga inhibitor 17.5.
`COc1ccc(O)c(C2NC(CC(C)C)(C(=O)O)C3C(=O)N(Cc4ccccc4)C(=O)C23)c1` (stereo not drawn) gave CHX counter 8.5*, AmpC inh detg -0.8%, NS1 inh -1.0%, AmpC no deterg -12.8% and Shiga inhibitor -7.1.
For COc1ccc(CCNC(=O)c2cc3c(=O)oc4ccc(C)cc4c3s2)cc1OC the results were AmpC inh detg 13.7%.
`CC(=O)Nc1ccc2c(c1)/C(=C/c1ccc([N+](C)(C)C)cc1)c1ccccc1-2` gave NS1 inh -7.9%.
For c1ccc(-n2cnc3cc(NCc4ccco4)ccc32)cc1 the results were CHX counter 35.4*, AmpC inh detg -0.7%, NS1 inh 2.2%, AmpC no deterg -28.1% and Shiga inhibitor 62.7*.
For c1coc(-c2nc(-c3ccncc3)no2)c1 the results were CHX counter 48.8*, AmpC inh detg -0.3%, NS1 inh 4.9%, AmpC no deterg -17.6% and Shiga inhibitor 71.2*.
O=C(CCn1c(=O)c2cccn2c2cccnc21)NCc1ccc(Cl)cc1 was read as AmpC inh detg -6.2%.
`Cc1ccc2nc(N(Cc3cccnc3)C(=O)C3COc4ccccc4O3)sc2c1` (stereo not drawn) gave AmpC inh detg 2.6%.
Screening Cc1nc(NC(=S)NC(=O)c2ccco2)sc1C(=O)N(C)C returned CHX counter 31.6*, AmpC inh detg -1.9%, NS1 inh 8.1%, AmpC no deterg -6.3% and Shiga inhibitor 56.7.
Screening O=C(CN1CCCC1)Nc1ccc(NC(=O)Nc2ccccc2)cc1 returned CHX counter 39.3*, AmpC inh detg -14.4%, NS1 inh -1.8%, AmpC no deterg -36.5% and Shiga inhibitor 54.0*.
Screening CCOC(=O)C1CCN(c2nnc(N3CCCC3=O)s2)CC1 returned CHX counter 23.4*, AmpC inh detg 0.4%, NS1 inh 2.1%, AmpC no deterg -12.9% and Shiga inhibitor 42.8*.
